Results as given in PubChem BioAssay AID651640 (Broad Institute, 2012).
“And” between values parts separate entries of the source, which are not always exact repeats. Identical values can stand only once. Out of some 350,000 compounds screened, about 6,000 (1.7%) were called active. Not shown: some 5% with an inconclusive outcome. Cut-off read from the data, not from the text of the source: active = CPE inhibition above about 20% (passing the limit was not always enough); inconclusive = no clear call, values can overlap the other calls; tested in BHK-21 cells. Many of the other results were omitted from the sample, so actives are more common in it than they were. The source holds several records for some structures; these can differ, active in one and inactive in another.

Experiment: inhibitors of DENV2 cytopathic effect, primary screen, cell-based, plate reader, single concentration (AID 651640);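 note: 0% = median of neutral control wells and 100% = median of positive control wells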
Settings: DENV2-infected cells, cytopathic effect rescue, at 9.99 µM, stronger effect = higher value

CPE inhibition, active:
CO[C@H]1CN(C)C(=O)c2cc(NS(=O)(=O)c3ccccc3)ccc2OC[C@H](C)NC[C@@H]1C 27.3%
COc1cc(C(=O)OCCCN2CCOCC2)cc(OC)c1OC 49.2%
COCC(=O)N1[C@H](CNC(=O)c2ccccn2)[C@H](c2ccccc2)[C@@H]1CO 35.1%
O=C(NC[C@@H]1[C@H](c2ccccc2)[C@H](CO)N1CC1CCCC1)c1cccnc1 54.5%
O=C(C[C@H]1CC[C@H]2[C@@H](COC[C@@H](O)CN2S(=O)(=O)c2ccc(Cl)cc2)O1)NCCN1CCCCC1 23.7%
O=C(C[C@@H]1CC[C@H]2[C@@H](COC[C@H](O)CN2S(=O)(=O)c2ccc(F)cc2)O1)N[C@H]1CCN(Cc2ccccc2)C1 24.2%
O=C1CC2(CCN(C(=O)COc3ccc(F)cc3)CC2)Oc2ccccc21 29.9%
CCCC(=O)Nc1ccc2c(c1)OC[C@H](C)N(C(=O)CC)C[C@H](C)[C@@H](OC)CN(C)C2=O 25.3%
COc1ccc(NC(=O)N(C)C[C@H]2OCCCC[C@H](C)Oc3ccc(NC(=O)c4ccncc4)cc3C(=O)N([C@H](C)CO)C[C@@H]2C)cc1 21.4%
C[C@@H]1CN([C@@H](C)CO)C(=O)c2cccc(NC(=O)CCCCCC(=O)Nc3ccccc3N)c2O[C@H]1CN(C)C(=O)Nc1cccc2ccccc12 20.8%
C/C=C/c1ccc([C@@H]2[C@@H](CO)N(C(=O)c3ccccc3)C23CN(C(C)=O)C3)cc1 70.8%
Cc1noc(C)c1S(=O)(=O)N(C)C[C@@H]1OCCCC[C@H](C)Oc2ccc(NC(=O)NC(C)C)cc2C(=O)N([C@H](C)CO)C[C@@H]1C 51.8%
Cc1ccccc1S(=O)(=O)N1[C@H](C#N)[C@H](c2ccccc2)[C@@H]1CO 119%

CPE inhibition, inactive:
CC(C)c1cn(CC[C@@H]2CC[C@@H](NC(=O)C3CCC3)[C@@H](CO)O2)nn1 -3.48%
COc1ccccc1CNC(=O)C[C@H]1CC[C@@H](NC(=O)CN(C)C)[C@@H](CO)O1 -1.02%
CCC(=O)Nc1ccc2c(c1)C(=O)N(C)[C@@H]1CC[C@H](CC(=O)NCc3ccccc3)O[C@H]1CO2 -3.19%
O=C(C[C@@H]1C=C[C@@H](NC(=O)Nc2cccc(F)c2)[C@H](CO)O1)NCC1CCCCC1 8.16%
O=C(COc1ccc2c3c(c(=O)oc2c1)CCC3)NC1CCCCC1 2.16%
CCCc1cc(=O)oc2cc(OCC(=O)Nc3ccc(CN4CCOCC4)cc3)c(Cl)cc12 2.98%
CC1(c2ccc(Cl)cc2)NC(=O)N(CC(=O)c2ccc3c(c2)OCO3)C1=O (configuration not stated) 14.3%
C[C@H]1CN([C@@H](C)CO)C(=O)c2cc(/C=C/c3ccccc3)cnc2O[C@@H]1CN(C)C(=O)c1ccc(F)cc1 -7.53%
CCC(=O)Nc1ccc2c(c1)OC[C@H](C)N(C(=O)c1ccccc1F)C[C@@H](C)[C@H](OC)CN(C)C2=O -6.62%
O=C(C[C@@H]1CC[C@H]2[C@@H](COC[C@H](O)CN2C(=O)Nc2ccc(Cl)cc2)O1)NCC1CC1 6.37%
COc1ccc(NC(=O)N[C@@H]2CC[C@H](CCn3cc(-c4ccc(OC)cc4)nn3)O[C@@H]2CO)cc1 3.46%
COc1ccc(OC)c(C(=O)c2ccc(Cl)cc2)c1 1.87%
COCC(=O)Nc1ccc2c(c1)C(=O)N(C)C[C@@H](OC)[C@H](C)CN(C(=O)c1cccnc1)[C@H](C)CO2 7.26%
Cc1ccccc1CN(C)C[C@H]1OCc2cn(nn2)CCCC(=O)N([C@@H](C)CO)C[C@H]1C -8.88%
O=C(C[C@H]1C=C[C@H](NC(=O)c2cccc(F)c2)[C@@H](CO)O1)NCc1ccc(Oc2ccccc2)cc1 -9.22%
C[C@H]1CN([C@@H](C)CO)C(=O)c2cccc(NS(=O)(=O)c3ccc(F)cc3)c2O[C@@H]1CN(C)Cc1ccncc1 0.612%
CCCNC(=O)N1[C@H](C#N)[C@@H](c2ccccc2C2=CCCCC2)[C@@H]1CO -2.61%
C[C@@H]1CN([C@H](C)CO)C(=O)c2cccc(NC(=O)Nc3ccc4c(c3)OCO4)c2O[C@H]1CN(C)S(=O)(=O)c1ccccc1 -7.78%
O=C(NCc1ccccc1)C1=C[C@@H](C2CCCCC2)C[C@@H](OCc2ccc(CO)cc2)O1 -6.36% and 1.63%
CN1[C@@H]2c3ccc(-c4cccc(F)c4)c(=O)n3C[C@@H]2[C@@H](CO)[C@@H]1C(=O)NC1CCC1 -3.71%
C[C@@H]1CN([C@H](C)CO)C(=O)c2cc(NS(=O)(=O)c3cccs3)ccc2O[C@@H](C)CCCCO[C@@H]1CN(C)S(=O)(=O)c1cccs1 -4.08%
COc1ccc(C2=NOC(Cn3nc(C(=O)NCc4ccc5c(c4)OCO5)cc3-c3ccccc3)C2)cc1 (configuration not stated) 10.2%
O=C(NC[C@H]1CC[C@@H]2[C@@H](CN2S(=O)(=O)c2ccccc2F)O1)C1CCCCC1 -10.6%
CCC(=O)N1C[C@@H](C)[C@@H](OC)CN(C)C(=O)c2ccc(NC(=O)C3CCCCC3)cc2OC[C@@H]1C -0.243%
CCCCc1nc2cc(C(=O)N3CCCCC3CCO)ccc2o1 (configuration not stated) 6.93%
CCCCCCSc1ccc(-c2nc3ccc(Cl)cn3c2NCc2ccccc2)cc1 3.27%
O=C(C[C@H]1C=C[C@@H](NC(=O)Nc2cc(F)ccc2F)[C@H](CO)O1)NCCCN1CCOCC1 -8.14%
CCCNC(=O)C[C@@H]1CC[C@H]2[C@H](COc3ccc(NC(=O)c4ccc(Cl)cc4)cc3C(=O)N2C)O1 -2.04%
O=C(C1CCCC1)N1CC2(C1)[C@H](c1ccccc1)[C@H](CO)N2CCC(F)(F)F -9.33%
O=C(COc1ccc2c3c(c(=O)oc2c1)CCCC3)NCC(O)c1ccccc1 (configuration not stated) 3.96%
COc1cccc(S(=O)(=O)N(C)C[C@@H]2Oc3cc(C4=CCCCC4)ccc3S(=O)(=O)N([C@H](C)CO)C[C@H]2C)c1 2.02%
CO[C@H]1CN(C)C(=O)c2ccc(NC(=O)C3CC3)cc2OC[C@H](C)N(C(=O)CN2CCOCC2)C[C@@H]1C -2.69%
Cc1ccc(S(=O)(=O)Nc2ccc3c(c2)C(=O)N([C@@H](C)CO)C[C@H](C)[C@@H](CN(C)C(=O)Nc2ccc(F)cc2)OCCCC[C@H](C)O3)cc1 0.458%
COc1ccc(NC(=O)N(C)C[C@@H]2Oc3ccc(NS(=O)(=O)c4ccc(OC)cc4)cc3CC(=O)N([C@H](C)CO)C[C@H]2C)cc1 11.3%
O=C(C[C@@H]1CC[C@@H]2[C@H](COC[C@H](O)CN2C(=O)c2cccnc2)O1)NC1Cc2ccccc2C1 -4.15%
Cc1nccn1-c1ccc(NC(=O)[C@H]2O[C@@H](n3ccc(=O)[nH]c3=O)[C@H](O)[C@@H]2O)cc1 1.75%
CCCNC(=O)N1CC2(C1)[C@H](c1ccccc1)[C@@H](CO)N2C(=O)C1CC1 16.7%
Cc1ccc(S(=O)(=O)N(C)C[C@@H]2OCCCC[C@H](C)Oc3ccc(NS(=O)(=O)c4cn(C)cn4)cc3C(=O)N([C@H](C)CO)C[C@@H]2C)cc1 -2.41%
C[C@@H]1CN([C@H](C)CO)C(=O)c2cccc(NC(=O)NC3CCCCC3)c2O[C@@H]1CN(C)CC1CCCCC1 -11%
C[C@H](CO)N1C[C@H](C)[C@@H](CN(C)Cc2cncnc2)Oc2cc(-c3ccccc3)ccc2S1(=O)=O -3.98%
CO[C@@H]1CN(C)C(=O)c2cc(NS(=O)(=O)c3cn(C)cn3)ccc2OC[C@@H](C)NC[C@H]1C -0.807%
CC(C)NC(=O)N(C)C[C@H]1Oc2cc(-c3cncnc3)ccc2S(=O)(=O)N([C@@H](C)CO)C[C@H]1C 12.5%
O=C(CN1CCOCC1)N[C@H]1CC[C@@H](CCNS(=O)(=O)c2ccccc2F)O[C@H]1CO 1.76%
C[C@@H]1CN([C@@H](C)CO)S(=O)(=O)c2ccc(-c3ccccc3F)cc2O[C@H]1CN(C)Cc1cncnc1 -7.02%
O=S1(=O)CCOC[C@H](CC2CCCCC2)N1Cc1ccc(F)cc1 3.12%
COc1ccccc1C(=O)Nc1ccc(Nc2ccccc2)cc1 1.78%
C[C@H](CO)N1C[C@H](C)[C@@H](CN(C)S(=O)(=O)c2cccs2)OCCCC[C@H](C)Oc2ccc(NS(=O)(=O)c3ccccc3)cc2C1=O -5.76%
O=C(NC[C@@H]1[C@@H](c2ccccc2)[C@H](CO)N1C(=O)Cc1cccnc1)C1CC1 -4.58%
CCC(=O)N1CCC2(CC1)CN(Cc1cccc(OC)c1)[C@@H](CO)c1[nH]c3cc(OC)ccc3c12 -4.07%
COc1ccc(CNC(=O)C[C@H]2C[C@H](C(=O)N3CCOCC3)[C@@]3(CCC4CCCC4)c4[nH]c5ccc(Cl)cc5c4CCN3C2=O)cc1OC 0.122%
Cc1ccc(-c2cc(=O)c3ccc(Cl)cc3[nH]2)cc1 0.541%
CCc1nc2c(OCc3cccc(OC)c3)cccn2c1N(C)C(=O)C(C)C 3.81%
C[C@@H]1CN([C@H](C)CO)C(=O)c2cc(NC(=O)Cc3ccccc3)ccc2O[C@H]1CN(C)S(=O)(=O)c1cn(C)cn1 0.292%

CPE inhibition, 72.2% (active) and -4.36% (inactive):
Cn1cnc(S(=O)(=O)N2C[C@@H]3N[C@H](C2)C3c2ccc(-c3ccccc3F)cc2)c1 (some centres not stated)
